HT1080-NT tox – qHTS for induction of synthetic lethality in tumor cells producing 2HG: qHTS for the HT-1080-NT fibrosarcoma cell line. Potency, µM (titrated, usually from 46.1 µM), usual class: cytotoxic. 360,000 tested, 1.6% active. HT-1080-NT fibrosarcoma viability, CellTiter-Glo ATP luminescence, 48 h;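 further: NT is the 2HG producing partner of a matched IDH1 knockdown line; nearly all actives have a fitted effect of over 55% in size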
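Viability by CellTiter-Glo luminescence after 48 h compound exposure at 37C of HT-1080-NT cells (750/well, RPMI, 5% FBS). % activity scaled between DMSO wells and medium-only wells, then curve-fitted and categorized by curve class.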
DT40 TDP1 no CPT – qHTS for Inhibitors of human tyrosyl-DNA phosphodiesterase 1 (TDP1): qHTS in cells in absence of CPT | AID 686978, 2013 | DT40 Tdp1-/- hTDP1 cells, no CPT, ATP luminescence, 48 h | Potency, µM (titrated, usually from 46.2 µM), most hits filed as inhibitors | 420,000 tested, 15% active; further: nearly all actives have a fitted effect of over 55% in size
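No-CPT arm: Tdp1-/-;hTDP1 DT40 cells (400/well) plus compounds, incubated ≥48 hr at 37 °C. Readout CellTiter-Glo luminescence.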
TDP1 cell CPT – qHTS for Inhibitors of human tyrosyl-DNA phosphodiesterase 1 (TDP1): qHTS in cells in presence of CPT | 420,000 tested, 12% active | Potency, µM (doses to about 46.2 µM), usual class: inhibitors | chicken DT40 Tdp1-/-;hTDP1 cells + 20 nM CPT, ATP luminescence, 48 h | AID 686979, 2013; further: nearly all actives have a fitted effect of over 55% in size
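Cell growth measured by CellTiter-Glo luminescence after a minimum 48 h, 37 C compound exposure with 20 nM CPT in Tdp1-knockout DT40 cells stably expressing hTDP1, seeded 400/well; qHTS titration format.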
IL1B secr inh – qHTS for Inhibitors of Inflammasome Signaling: IL-1-beta AlphaLISA Primary Screen | 360,000 tested, 4.7% active | AID 743279, 2014 | activity change, % at 57.5 µM | THP-1 LPS/ATP IL-1B secretion, AlphaLISA, 16 h; active compounds read low; in the data active means activity change below about -50%; inconclusive means mostly about -30% to -49%
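Secreted IL-1B measured by AlphaLISA bead assay after 16 h compound exposure of THP-1 cells; compounds (final up to 57.5 uM) added 1 h before LPS (250 ng/mL) and ATP (1.25 mM) stimulation; lower signal means less secretion.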
HT1080 IDH1KD tx – qHTS for induction of synthetic lethality in tumor cells producing 2HG: qHTS for the HT-1080-IDH1KD cell line | HT-1080 IDH1 knockdown viability, ATP luminescence, 48 h | Potency, µM (titrated, usually from 46.1 µM), hits mostly cytotoxic | 360,000 tested, 2% active | AID 686971, 2013
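CellTiter-Glo luminescence after 48 h compound exposure at 37 degrees C of IDH1-knockdown HT-1080 cells in 5% FBS RPMI. %Activity scaled between DMSO wells and cell-free media wells, with curves fitted and assigned curve classes.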
Numbers stand for hits; i = inactive; ? = inconclusive; nt = not tested or not shown; [ ] = another dose, or the depositor's remark. Compounds with a hit are over-represented: about 19% of the library has one in this group of screens. Unless noted, the call rests on the fitted dose curve; in most records, active means well fitted curve in the direction sought with a large enough effect; inconclusive means small, poorly fitted or top-dose-only effect, or another doubt; inactive means no such curve, though single readings can be large; an effect the other way counts as inactive or inconclusive.

SMILES | HT1080-NT tox | DT40 TDP1 no CPT | TDP1 cell CPT | IL1B secr inh | HT1080 IDH1KD tx
CCC(c1nnnn1C1CCCC1)N1CCN(c2ccccc2F)CC1 (stereo not given) | i | ? | i | i | i[9.24 µM]
CCOC(=O)C(Cc1ccnc2ccccc12)=NO | 15µM | ? | ? | i | i
CCOc1ccc(OCC)c(S(=O)(=O)N2CCCCC2C)c1 (stereo not given) | i | ? | 23µM | i | i
Cc1[nH]c2nc3ccccc3n2c(=O)c1CCC(C)C | i | i | i | i | i
O=C(CN1N=C(c2ccc(Cl)cc2)CCC1=O)NCc1cccnc1 | i | i | i | i | i
Cc1ccc(S(=O)(=O)NCc2ccccc2)cc1C(=O)N1CCCCC1 | i | i | i | i | i
Cc1ccc(NC(=O)/C=C/c2ccc([N+](=O)[O-])s2)c(C)c1 | 2.6µM | 3.7µM | 2.6µM | -96 | 2.3µM
CC(C)(C)c1ccc(OCCn2c(CCNC(=O)C3CCCCC3)nc3ccccc32)cc1 | nt | 3.2µM | 11µM | nt | nt
COc1cccc(NC(=O)CCS(=O)(=O)c2cc3c(cc2Cl)NC(=O)CO3)c1 | i | i | i | i | i
CSc1ccc2[nH]c(=O)cc(C)c2c1 | i | i | i | i | i
O=C(C[C@H]1C/C=C\C[C@@H](Cc2ccc(F)cc2)C(=O)O[C@@H](c2ccccc2)CNC1=O)NCCO | i | ? | i | i | i
CN(C(=O)NCc1noc2ccccc12)c1cccc(Cl)c1 | nt | i | i | nt | nt
CCc1ccc(S(=O)(=O)Nc2ccc(-c3ccc4nnc(C)n4n3)cc2)s1 | i | ? | ? | i | i
COc1ccc(S(=O)(=O)N2CCOC2CNC(=O)C(=O)NCCc2ccc(OC)c(OC)c2)cc1C (stereo not given) | i | 16µM | ? | i | i
Oc1cc(-c2nc3ccccc3s2)cc2c1OCCN(Cc1cccn1-c1nccs1)C2 | nt | ? | i[9.04 µM] | nt | nt
COc1ccc(NS(=O)(=O)c2cc(NC(=O)CCc3ccc(OC)c(OC)c3)ccc2N2CCOCC2)cc1 | i | i | i | i | i
COc1ccc(CNC(=O)C[C@H]2C[C@H](C(=O)N3CCOCC3)[C@@]3(CCC4CCCC4)c4[nH]c5cc(-c6ccco6)ccc5c4CCN3C2=O)cc1OC | ? | ? | 18µM | ? | ?
COc1ccc(CN(CC2CCC(C(=O)O)CC2)C(=S)Nc2cc(Cl)ccc2OC)cc1 (stereo not given) | i | i | i | i | i
O=C(NC1CCCCC1)N(c1ccccc1)c1nnc(-c2cccc([N+](=O)[O-])c2)s1 | i | 12µM | 26µM | i | i
O=C(NCC1CCCO1)c1cccc2c1C(=O)c1ccc(N3CCC(Cc4ccccc4)CC3)cc1S2(=O)=O (stereo not given) | i | 21µM | ? | i | i
O=C1OCC2=C1C(c1ccc3c(c1)OCO3)Sc1ccccc1N2 (stereo not given) | i | 21µM | 13µM | i | i
COc1ccc(CNc2ncnc3ccc(-c4cccc(C#N)c4)cc23)c(OC)c1 | nt | 26µM | ? | nt | nt
Cc1cc(C)n(C(=O)C2CCCN2S(=O)(=O)c2ccc(Cl)cc2)n1 (stereo not given) | i | i | i | i | i
CCOc1ccc(NC(=O)Nc2ccc3snnc3c2)cc1 | nt | 16µM | ? | nt | nt
CN(CCc1ccccn1)Cc1ccc(Cl)c(Cl)c1 | i | i | i | i | i
SMILES | HT1080-NT tox | DT40 TDP1 no CPT | TDP1 cell CPT | IL1B secr inh | HT1080 IDH1KD tx
CCOc1cc(OCC)nc(S(C)(=O)=O)n1 | i | 15µM | 21µM | i | i
Cc1ccccc1Cn1c2ccccc2c2cnn(CC(=O)NCCCN3CCOCC3)c(=O)c21 | ? | i | ? | -71.6 | ?
CC(C)(C)Cc1c(-c2cccc(Cl)c2)nc2ccc(Br)cn12 | i | ? | ? | ? | i
CC(=O)Nc1ccc(C(=O)CSc2nnc(-c3ccccc3F)n2CCc2ccccc2)cc1 | i | 13µM | ? | i | i
O=C(CSc1cccc2cccc(Cl)c12)NCc1cccs1 | i | 26µM | ? | i | i
O=C1C(=Cc2cccc(Cl)c2)CCc2ccccc21 | ? | 20.6µM | ? | i | ?
Cc1ccc(OCCN2CCN(C(=O)CCC(=O)Nc3nnc(CC(C)C)s3)CC2)cc1 | ? | 10µM | ? | nt | 9.2µM
O=C(NCc1ccccc1)C1C(c2ccc3c(c2)OCO3)=Nc2ccccc2N1C(=O)c1cccc2ccccc12 (stereo not given) | i | ? | i | i | i
Cn1c(=O)c2[nH]c(SCCN)nc2n(C)c1=S | i | i | i | i | i
Clc1ccc(OCCN2CCOCC2)cc1Cl | i | i | i | i | i
COc1ccc(NC(=O)CSc2nc3c(c(=O)n2-c2ccccc2OC)SCC3)cc1 | i | ? | i | i | i
CN1C(=O)Cc2cc(S(=O)(=O)CCC(=O)N3CCN(c4ccc(Cl)cc4)CC3)ccc21 | nt | 15µM | 21µM | nt | nt
CCCC1=[N+](CC(=O)c2ccc(Br)cc2)CCn2cccc21 | i | ? | i | i | i
Cc1ccc2sc(N3CCN(C(=O)CCS(=O)(=O)c4ccc(Cl)cc4)CC3)nc2c1C | nt | 2.3µM | 4.1µM | nt | nt
Cc1ccc(C(=O)C=Cc2ccc3c(c2)OCO3)c(C)c1 | i | ? | ? | ? | ?
Cc1nn(-c2ccccc2)c(C)c1NC(=O)COc1ccc([N+](=O)[O-])cc1 | i | 15µM | ? | i | i
COc1ccc(S(=O)(=O)NCC2CCCN(Cc3ccc(OC)cc3F)C2)cc1 (stereo not given) | i | i | i | i | i
COc1ccc(C(=O)c2cnc3cc4c(cc3c2C)OCO4)cc1 | i | ? | ? | -56.4 | i
CCOC(=O)c1c(-c2ccccc2)csc1NC(=O)c1nn(CC)cc1Br | ? | ? | ? | -66.7 | i
O=C(Nc1ccc(N2CCCC2)cc1)c1ccc2ccccc2c1 | i | i | i | i | i
O=C(Nc1ccccc1)c1cccc(S(=O)(=O)Oc2ccc([N+](=O)[O-])cc2)c1 | i | ? | ? | i | i
CCCc1ncc(CN2CCCC(C(=O)Nc3ccc(-c4cccc(OC)c4)cc3)C2)cn1 (stereo not given) | i | ? | 23.1µM | i | ?

Screening results deposited in PubChem BioAssay by National Center for Advancing Translational Sciences (NCATS).
